These results are taken from PubChem BioAssay AID570 (The Scripps Research Institute Molecular Screening Center, 2006).

Structures are written as SMILES. The campaign covered roughly 65,000 compounds. About 45 (0.07%) were called active. Many of the other results were omitted from the sample, so actives are more common in it than they were. A number with no mark means an inactive call.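 How the source made its calls: active means inhibition above the mean of compound-free control plate wells plus 3 SD (cut at about 14% in these data); inactive means the rest.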

The experiment concerns the target Collagenase 3 (Homo sapiens) (UniProt P45452). Nature of the experiment: human MMP13 inhibitors, primary screen, biochemical, FRET peptide cleavage (AID 570).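 Further: 0% = DMSO wells and 100% = wells with reference MMP-13 inhibitor after basal subtraction.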 The conditions noted are these: MMP-13 fTHP FRET cleavage, Mca fluorescence; at 4 µM; active compounds read high.
The term inhibition denotes the drop in the measured response relative to a control, in per cent. `COc1ncnc2c1N=C1CC(C)(C)CC(N)=C1S2`: the inhibition is 1.4%. Turning to `Cc1ccccc1C(OCC(O)CN1CCCCC1CCO)c1ccccc1` (centres undefined), the inhibition is 1.3%. In the case of `Cc1nc(CNS(=O)(=O)c2cccnc2)cs1` it was 2.4%; in that of `O=C(CCC(=O)OCC(F)(F)C(F)F)NCc1ccccc1`, 1.8%. As for `Cc1nc2ccccc2c2oc(C(=O)NCC3CCCO3)cc12` (centres undefined), the inhibition was -8.8%. In the case of `COc1cccc(-c2nnc(N(C)C(=O)c3ccno3)s2)c1` it was -8.4%; in that of `CCc1nnc(NC(=O)c2c(O)c3c([nH]c2=O)CCCC3)s1`, -11%. Turning to `O=C(OCc1ccccc1F)c1ccc2c(c1)OCCO2`, the inhibition was -0.1%. In the case of `CCOC(=O)N1CCC(Nc2c(NCCCN3CCN(c4ccc(OC)cc4)CC3)c(=O)c2=O)CC1` it was 2.1%. In the case of `COc1ccc(NS(=O)(=O)c2ccc(NC(=O)C(C)(C(F)(F)F)C(F)(F)F)cc2)nn1` it was -10.5%; in that of `C=CCn1c(COc2ccccc2C)nnc1SCC(=O)O`, 5.1%; in that of `Cc1ccc(C(=O)CSc2nnc(Cn3nnc4ccccc43)n2C)cc1`, 7.7%. As for `CNC(=O)CSc1nnnn1-c1ccc(C)cc1C`, the inhibition was 1.5%. As for `CCOc1nc(-c2ccc(OC)cc2)ccc1-c1noc(-c2cc(OC)c(OC)c(OC)c2)n1`, the inhibition is -11.5%. Regarding `O=C1C(C=NCC2CCCO2)=C(O)c2ccccc21` (centres undefined), the inhibition is 3.3%. The figure for `CCOC(=O)n1c(SCC(=O)N(CC)CC)nc2ccccc21` is -1.9%; for `COc1ccc(NC(=O)CN2CCN(S(=O)(=O)c3ccc(F)cc3)CC2)cc1Cl` it is -15.6%. As to `CC(C)n1c(NCc2c[nH]c3ccccc23)nc2ccccc21`, the inhibition was -5.6%. Regarding `CN(c1ccccc1)c1ccc(/C=c2\s/c(=C(/C#N)C(=O)C(C)(C)C)n(Cc3ccco3)c2=O)cc1`, the inhibition was 15.4% (active). For the compound `CCOC(=O)CSc1nc2c(sc(=S)n2CCc2ccccc2)c(=O)n1Cc1ccco1`, the inhibition is 2.4%. With `Cn1c(/C(C#N)=C2/CCCCCN2)nc2ccccc21`, the inhibition was 12.4%. In the case of `CCN(CC)Cc1c(C(=O)OC)nnn1-c1nonc1N` it was -0.9%; in that of `CCCc1nc2c3cnn(-c4cccc(Cl)c4)c3ncn2n1`, -4.1%. `C=CCNc1nnc(C)c2ccccc12`: the inhibition was 3.5%.

For `C=CCC(NCCCO)c1cccc(OC)c1OC` (centres undefined), the inhibition is -1.4%. The figure for `Cc1ccc(S(=O)(=O)c2c(N)n(C)c3nc4ccccc4nc23)cc1` is -244%. In the case of `CC1(C)Cc2ccccc2-c2nnc(-c3cccc(O)c3)n21`, the inhibition is -1.1%. As to `Cc1noc(COc2ccccc2OCC(O)CNC(C)(C)C)n1` (centres undefined), the inhibition was -0.8%.

With `O=C(Nc1ccc2c(c1)OCCO2)C1CCCN(c2ncccn2)C1` (centres undefined), the inhibition is 4.5%.

As for `CC(C)C[C@H](NC(=O)[C@@H]1O[C@H]1C(=O)O)C(=O)NCCCCN=C(N)N`, the inhibition is 0.7%. The figure for `CCC(C)NC(=O)N[C@@H](CCSC)C(=O)O` (some centres undefined) is 1.5%; for `CCCCN(C)C(=O)c1ccc2c(c1)N(CC)C(=O)c1ccccc1S2(=O)=O` it is -4.5%; for `CCOC(=O)Cn1c(SC)nc2sc3c(c2c1=O)CC(C)(C)OC3` it is 1.7%. Take `Cc1ccc(C(C)C)c(OCc2nnc(SCC(=O)Nc3nccs3)n2C)c1`: the inhibition is -0.8%. As for `CCOC(=O)N1CCN(S(=O)(=O)c2cc(Br)cc3c2N(C(=O)C2CC2)CC3)CC1`, the inhibition is 3%. With `COc1ccc(CC(=O)c2ccc(O)cc2O)cc1OC`, the inhibition was 2%. Turning to `Cn1c(=O)c2c(nc(Br)n2CCSc2nc3ccccc3o2)n(C)c1=O`, the inhibition was 0.1%. In the case of `CC1(C)CC(=O)C(C=NCc2cccnc2)=C(O)C1` it was 2.8%; in that of `O=C(C1CCN(S(=O)(=O)c2cccs2)CC1)N1CCCCCC1`, 6.3%.
